Measured values taken from PubChem BioAssay AID1224853 (National Center for Advancing Translational Sciences (NCATS), 2016).
Results filed as inconclusive are left out. A call without a number means that no potency is given here. The source made the active and inactive calls. Calls follow the shape of the dose curve; as a rule, active = well fitted inhibition curve with a large enough effect; inconclusive = small, poorly fitted or top-dose-only effect; inactive = no such curve, though single readings can be large or run the other way.

Experiment: Confirmation assay for measurement of the activity of small molecule inhibitors on Zika virus induced Caspase-3 activity in human astrocytoma cells
Settings: SNB-19 ZIKV-induced caspase-3/7, luminescence, 6 h; series mostly up to 46.1 µM
In short: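 Luminescence readout (Caspase-Glo 3/7, 30 min RT) of ZIKV-induced caspase activity in SNB-19 cells; compound added 1 h before virus (2 FFU/cell), 6 h infection. Normalized to uninfected and infected wells.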
For `Cc1cc(O)c2ccccc2c1O`, the Potency was “inactive”.
With `COc1ccc(CC2=NN3C([C@@H](CCc4ccccc4)[C@@H](C)O)=NC(C)C3C(=O)N2)cc1OC` (stereo partly specified) the Potency was “inactive”.
With `O=C(Oc1ccccc1)c1cccc(C(=O)Oc2ccccc2)c1` the Potency was 4.47 µM (active).
For `Nc1ccc(N=Nc2ccccc2)c(N)n1`, the Potency was 12.3 µM (active).
For `CNC1[C@H](O)C(O[C@@H]2C(O)C(O[C@H]3O[C@H]([C@@H](C)NC)CC[C@H]3N)[C@@H](N)C[C@H]2N)OC[C@]1(C)O` (stereo partly specified), the Potency was “inactive”.
For `CCCCC1C(=O)N(c2ccccc2)N(c2ccc(O)cc2)C1=O` (stereo unspecified), the Potency was “inactive”.
For `CC(C)c1ccc2oc3nc(N)c(C(=O)O)cc3c(=O)c2c1`, the Potency was 1.95 µM (active).
In the case of `CC(=O)Nc1ccc([C@H](C)C(=O)Nc2ncc(C(C)C)s2)cc1`, the Potency is reported as 9.75 µM (active).
With `CCN1CCC(n2cc(CNc3cc(Cl)c4ncc(C#N)c(Nc5ccc(F)c(Cl)c5)c4c3)nn2)CC1` the Potency was “inactive”.
For `Cc1oncc1C(=O)Nc1ccc(C(F)(F)F)cc1`, the Potency was 3.08 µM (active).
In the case of `C[C@@H]1CCN(C(=O)CC#N)C[C@H]1N(C)c1ncnc2[nH]ccc12`, the Potency is reported as “inactive”.
With `CC(C)(C)OC(=O)CN(Cc1ccc(Cl)cc1)Cc1ccc([N+](=O)[O-])s1` the Potency was “inactive”.
For `CC1(C)Cc2c(sc(NC(=S)NC(=O)c3ccccc3)c2C(=O)O)CO1`, the Potency was “inactive”.
In the case of `CN(C)c1ccc(C(=C2C=CC(=[N+](C)C)C=C2)c2ccccc2)cc1`, the Potency is reported as “inactive”.
In the case of `c1ccc(CCNc2nc(-c3ccccc3)cs2)cc1`, the Potency is reported as 15.5 µM (active).
With `CC=CC[C@@H](C)C(=O)[C@H]1C(=O)N[C@@H](C(C)C)C(=O)N(C)CC(=O)N(C)[C@@H](CC(C)C)C(=O)N[C@@H](C(C)C)C(=O)N(C)[C@@H](CC(C)C)C(=O)N[C@@H](C)C(=O)N[C@H](C)C(=O)N(C)[C@@H](CC(C)C)C(=O)N(C)[C@@H](CC(C)C)C(=O)N(C)[C@@H](C(C)C)C(=O)N1C` the Potency was “inactive”.
